Screen size: about 48,000 compounds; about 160 (0.33%) were called active. The entries come from a sample that favours actives as a whole. Unmarked numbers belong to inactive results.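 Rule for the calls: active = survival measured by cellular ATP above 50% at 15 µg/ml in the first screen; inactive = the rest.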

The experiment can be described thus: protection against thapsigargin ER stress killing – CSM14.1 cells, ATP luminescence, primary screen (AID 1010).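 Note: cell death triggered by about 15 µM thapsigargin; ATP read 24 h after thapsigargin was added; plate controls were thapsigargin with DMSO for no effect and DMSO without thapsigargin for full effect.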 To be noted: CSM14.1 thapsigargin ER stress survival, hits give high values, screened at 15 µg/mL (by protocol).
As to `Cc1ccc(Cl)cc1NC1=CC(=O)CC(C)(C)C1`, the relative survival (cellular ATP) is 10.7%.

As to `Cc1cc(NC(=O)COC(=O)/C=C/c2ccc([N+](=O)[O-])cc2)no1`, the relative survival (cellular ATP) was 1.8%.

As to `CCOc1nc(-c2ccccc2)cc(-c2ccc(Br)cc2)n1`, the relative survival (cellular ATP) is 1.9%.

With `O=C1S/C(=C/c2ccc(-c3ccc(Cl)cc3Cl)o2)C(=O)N1c1ccccc1`, the relative survival (cellular ATP) was 7%.

For `COc1cccc(C(=O)Nc2ccccc2C(F)(F)F)c1`, the relative survival (cellular ATP) was 5.4%.

As for `Cc1c(OCC(=O)N(C)C)ccc2c3c(c(=O)oc12)CCCC3`, the relative survival (cellular ATP) was 4.4%.

In the case of `COc1ccccc1-n1cnc2cc(NC(=O)c3ccccc3)ccc21`, the relative survival (cellular ATP) was 97.4% (active).

For `COc1ccccc1C(=O)NN1C(=O)/C(=C2/C(=O)N(CC(=O)O)c3ccccc32)SC1=S`, the relative survival (cellular ATP) was 25.3%.

As for `COc1ccc(CN2CCN(C(=O)c3cccc(Cl)c3)CC2)cc1OC`, the relative survival (cellular ATP) was 2.9%.

Take `O=C(N/C(=C/c1ccc(-c2cccc(C(F)(F)F)c2)o1)C(=O)N1CCOCC1)c1ccc(Cl)cc1`: the relative survival (cellular ATP) was 1%.

Regarding `Cc1c(C#N)c2nc3ccccc3n2c(=O)/c1=C\c1c(O)n(-c2ccc(Br)cc2)[nH]c1=O`, the relative survival (cellular ATP) is -1.2%.

As for `COc1ccc(C2/C(=C(\O)c3ccccc3)C(=O)C(=O)N2CCCCCC(=O)O)c(OC)c1` (configuration not stated), the relative survival (cellular ATP) was -3.4%.

For `CC(=O)Nc1ccc(C(=O)N2CCN(c3ccccc3)CC2)cc1`, the relative survival (cellular ATP) was -6.3%.

As for `O=C(NCc1ccncc1)c1cccc([N+](=O)[O-])c1`, the relative survival (cellular ATP) was 2.2%.

For `O=C(O)c1cc(-c2ccc(/C=N/Nc3ccc(Cl)c(Cl)c3)o2)ccc1Cl`, the relative survival (cellular ATP) was -2.2%.

For the compound `CCO/N=C1/CC(c2ccccc2)Cc2onc(C)c21` (configuration not stated), the relative survival (cellular ATP) is 13.2%.

In the case of `COc1ccccc1/C=C1/SC(=S)N(CCC(=O)N2c3ccccc3Sc3ccc(Cl)cc32)C1=O`, the relative survival (cellular ATP) was 10%.

For `CCN(C(=O)c1ccccc1)c1ccccc1`, the relative survival (cellular ATP) is -4.6%.

As to `CC(=O)c1ccc(NC(=S)NC(NC(=O)N(C)C)C(Cl)(Cl)Cl)cc1` (configuration not stated), the relative survival (cellular ATP) was -1.5%.

On to `COC(=O)C1=C(C)NC2=C(C(=O)CC(c3ccccc3)C2)C1c1cccc(I)c1` (configuration not stated), for which the relative survival (cellular ATP) is 22.6%.

On to `Cc1nn(C(=O)C23CC4CC(CC(C4)C2)C3)c(C)c1Sc1ccc([N+](=O)[O-])cc1`, for which the relative survival (cellular ATP) is 6.7%.

As to `NC(=O)c1c(NC(=O)c2ccccc2F)sc2c1CCCCCC2`, the relative survival (cellular ATP) is 57.3% (active).

`COC(=O)c1ccc(C2Nc3ccccc3NC3=C2C(=O)CC(c2ccccc2)C3)cc1` (configuration not stated): the relative survival (cellular ATP) is 3.7%.

In the case of `O=C(NCCCCOc1ccccc1)C(O)(c1ccccc1)c1ccccc1`, the relative survival (cellular ATP) is 5.8%.

As for `CCN(CC)S(=O)(=O)c1ccc(NC(=O)c2ccc(OC)c(I)c2)cc1`, the relative survival (cellular ATP) was 0.8%.

As for `CC(=O)Nc1ccc(NC(=O)c2ccccc2-c2ccccc2C(=O)O)cc1`, the relative survival (cellular ATP) was 7.5%.

On to `COC(=O)C1=C(C)NC2=C(C(=O)CC(c3ccc(OC)c(OC)c3)C2)C1c1ccccc1OCc1ccccc1` (configuration not stated), for which the relative survival (cellular ATP) was 60.6% (active).

The values above are taken from PubChem BioAssay AID1010 (Sanford-Burnham Center for Chemical Genomics, 2008).
